TDP1 cell noCPT = qHTS for Inhibitors of human tyrosyl-DNA phosphodiesterase 1 (TDP1): qHTS in cells in absence of CPT | 15% of 420,000 active | DT40 Tdp1-/- hTDP1 cells, no CPT, ATP luminescence, 48 h | AID 686978, 2013 | Potency, µM (doses to about 46.2 µM), without a hit: at the top dose activity change, negative = growth inhibition, usual class: inhibitors; also: potency is read from the fitted curve at half-maximal effect; nearly all actives have a fitted effect of over 55% in size
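Luminescent ATP content (CellTiter-Glo) served as the growth readout. Knockout chicken DT40 cells expressing human TDP1 were exposed to compounds without camptothecin for a minimum 48 hr at 37 °C.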
RORgamma inh = qHTS for inhibitors of ROR gamma transcriptional activity; AID 2551, 2010; Potency, µM (doses to about 53.6 µM), for inactives: top-dose activity change, negative = inhibition, hits mostly inhibitors; Drosophila S2 Gal4-RORgamma UAS-luciferase reporter, 20 h; Nuclear receptor ROR-gamma (Mus musculus), P51450; 5.4% of 310,000 active; also: potency is read from the fitted curve at half-maximal effect; nearly all actives have a fitted effect of over 60% in size
Target sequence (P51450 whole entry, looked up, the tested form may be a part): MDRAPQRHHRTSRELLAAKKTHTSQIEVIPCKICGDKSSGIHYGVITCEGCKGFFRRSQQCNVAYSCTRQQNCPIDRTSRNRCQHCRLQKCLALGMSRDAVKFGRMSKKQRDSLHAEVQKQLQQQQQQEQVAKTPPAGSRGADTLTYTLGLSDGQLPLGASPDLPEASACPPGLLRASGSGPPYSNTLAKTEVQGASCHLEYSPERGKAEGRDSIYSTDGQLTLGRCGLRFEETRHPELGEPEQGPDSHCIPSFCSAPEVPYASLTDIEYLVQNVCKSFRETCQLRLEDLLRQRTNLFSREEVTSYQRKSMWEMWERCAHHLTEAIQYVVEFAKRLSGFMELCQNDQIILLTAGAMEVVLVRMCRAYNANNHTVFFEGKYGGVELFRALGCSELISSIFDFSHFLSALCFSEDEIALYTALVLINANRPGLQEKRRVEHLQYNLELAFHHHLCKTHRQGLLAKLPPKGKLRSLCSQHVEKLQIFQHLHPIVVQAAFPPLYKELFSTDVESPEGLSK
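Luciferase reporter read in Schneider cells carrying Gal4-RORγ (mouse) and UAS-Photinus luciferase; cells given compound 1 h before 700 uM copper sulfate induction, then incubated 20 h at ambient temperature.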
VP16 counter = VP16 counterscreen qHTS for inhibitors of ROR gamma transcriptional activity. 3.5% of 310,000 active. Drosophila S2 Gal4-VP16 UAS-luciferase, luminescence, 20 h. Potency, µM (titrated, usually from 53.6 µM), without a hit: at the highest dose activity, negative = inhibition, actives largely listed as inhibitors;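 also: Gal4-VP16 expression switched on by copper sulfate through the metallothionein promoter; potency is read from the fitted curve at half-maximal effect; nearly all actives have a fitted effect of over 50% in size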
DT40 TDP1 CPT = qHTS for Inhibitors of human tyrosyl-DNA phosphodiesterase 1 (TDP1): qHTS in cells in presence of CPT. 12% of 420,000 active. Potency, µM (top dose mostly 46.2 µM), for inactives: at the top dose activity change, negative = growth inhibition, hits mostly inhibitors. chicken DT40 Tdp1-/-;hTDP1 cells + 20 nM CPT, ATP luminescence, 48 h; also: potency is read from the fitted curve at half-maximal effect; nearly all actives have a fitted effect of over 55% in size
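Chicken DT40 Tdp1-/- cells stably complemented with human TDP1 were seeded at 400 cells/well in medium containing 20 nM camptothecin, exposed to pin-transferred compounds, and grown at 37 °C for at least 48 hr. Viability was read as ATP luminescence.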
ELG1 repair inh = qHTS screen for small molecules that inhibit ELG1-dependent DNA repair in human embryonic kidney (HEK293T) cells expressing luciferase-tagged ELG1. HEK293T ELG1-luciferase reporter, luminescence, 16 h; DNA damage induced by 5-fluorouridine. Potency, µM (highest dose often 46.1 µM), for the others: at the top dose activity change, negative = inhibition, most hits filed as inhibitors. 2.3% of 330,000 active; also: potency is read from the fitted curve at half-maximal effect; nearly all actives have a fitted effect of over 55% in size
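Quantitative HTS, concentration-response format. 2,000 cells/well co-treated with 5-fluorouridine and compound, 16 hr in 5% CO2 at 37 °C; ONE-Glo luminescence read after 30 min.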
IL1B secr inh = qHTS for Inhibitors of Inflammasome Signaling: IL-1-beta AlphaLISA Primary Screen; THP-1 LPS/ATP IL-1B secretion, AlphaLISA, 16 h; stronger effect = lower value; activity change, % at 57.5 µM; 4.7% of 360,000 active; AID 743279, 2014; in the data active = activity change below about -50%; inconclusive = mostly about -30% to -49%
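THP-1 cells pretreated 1 hr with compounds (up to 57.5 uM final), then stimulated with LPS (250 ng/mL final) plus ATP (1.25 mM final); secreted IL-1B measured by AlphaLISA after 16 hr, decreased signal indicating inhibition.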
Numbers without * were called inactive; ? = inconclusive; / = no result given. A selection: hits, their analogues and other compounds. The true share with any hit is near 21%. Unless noted, calls follow the shape of the dose curve; as a rule, active = well fitted curve in the direction sought with a large enough effect; inconclusive = small, poorly fitted or top-dose-only effect, or another doubt; inactive = no such curve, though single readings can be large; an effect the other way counts as inactive or inconclusive. % is scaled to controls: 0 for no effect and ±100 for the full control effect.

SMILES	TDP1 cell noCPT	RORgamma inh	VP16 counter	DT40 TDP1 CPT	ELG1 repair inh	IL1B secr inh
CCCCNCc1nc2ccccc2c(=O)[nH]1	-28%	10µM*	?	-16%	14%	-52*
COc1cc2c(-c3ccc4[nH]ccc4c3)c(-c3ccc(C#N)cc3)oc(=O)c2cc1OC	5.8µM*	/	/	15µM*	?	9
CCCCN(c1ccccc1)S(=O)(=O)c1cccc(C(=O)O)c1	-5%	-26%	7%	3%	-3%	25
O=C(C1CCCCC1)N1CCN(S(=O)(=O)c2cccc([N+](=O)[O-])c2)CC1	10%	-5%	-3%	-23%	1%	0
CC(C)[C@@H](CC(=O)N[C@@H]1CCCC[C@H]1C(=O)N[C@H](CC(=O)N[C@@H](CCC(=O)O)CC(=O)O)Cc1ccccc1)NC(=O)C[C@H](Cc1c[nH]c2ccccc12)NC(=O)[C@@H]1CCCC[C@H]1N	/	-5%	-4%	/	/	/
COc1ccc(C(=O)C2CCCN(Cc3cccn3-c3ccccn3)C2)cc1F (stereo unspecified)	15µM*	?	-12%	16µM*	-11%	-52*
Cc1ccc(-n2c(=O)c3c(cnn3C)n(Cc3ccc(Cl)cc3)c2=O)cc1	?	/	/	-10%	/	/
CCOC(=O)c1ccc(N2C(=O)c3n[nH]c(-c4ccco4)c3C2c2ccc(F)cc2)cc1 (stereo unspecified)	23µM*	/	/	23µM*	/	/
COc1cccc(Nc2nc3ccccc3n2C(C)C)c1	-22%	-36%	-20%	-27%	-3%	-11
Cn1c(SCC(=O)c2ccccc2F)nnc1C1CC1	-22%	?	11µM*	-29%	?	-7
C/C(=N\NC(=O)COc1ccccc1-c1ccccc1)c1ccc(O)cc1O	?	0%	?	21µM*	23µM*	169
CC[C@@H](C)[C@@H]1CN([C@@H](CN2CCC[C@H]2CN2C(N)=NC[C@H]2CC(C)C)C(C)C)C(=N)N1CCc1ccc(Cl)c(Cl)c1	?	/	/	?	0%	-60*
COc1cc(SC)ccc1C(=O)N1CCN(c2ccccc2OC)CC1	4.6µM*	31%	-6%	21µM*	?	30
CCc1cccc(NC(=S)Nc2cccc3ccccc23)c1	-18%	4µM*	7.9µM*	-24%	0%	23
CCOC(=O)c1cnc2ccc(C(=O)OC)cc2c1Nc1cccc(C(=O)O)c1	10%	-2%	0%	20%	3%	40
Cc1ccc(N(CC(=O)N2CCN(c3cc(C)ccc3C)CC2)S(=O)(=O)c2c(C)nn(C)c2C)cc1	16µM*	/	/	21µM*	/	/
CC[C@]12c3[nH]c4cc(-c5ccco5)ccc4c3CCN1C(=O)[C@@H](CC(=O)NCCCOC)C[C@@H]2C(=O)N1CCN(C(=O)c2ccco2)CC1	?	/	/	?	-10%	-4
O=S(=O)(O)c1ccc2c(c1)C(C(Cl)(Cl)Cl)OC(C(Cl)(Cl)Cl)O2 (stereo unspecified)	4%	/	/	15%	/	-5
O=C(CCCn1c(=S)[nH]c2cc3c(cc2c1=O)OCO3)N1CCN(c2ccccn2)CC1	?	13µM*	?	?	15µM*	1
Nn1c(-c2cccc(O)c2)nnc1-c1cccc(O)c1	4%	/	/	8%	/	-10
COc1ccc(S(=O)(=O)N2CCCCC2)cc1NC(=O)CCNC(=O)c1ccc(Br)cc1	?	/	/	?	14%	-2
Cc1ccc(C(=O)NC(=S)Nc2cc(-c3nc4ccccc4s3)ccc2C)cc1	?	-28%	-15%	?	?	52
CCn1c(SCC(=O)N2CCC(C)CC2)nc2c([nH]c3ccccc32)c1=O	?	/	/	?	/	22
O=C(NC1CCN(c2ncccn2)CC1)c1c(F)cccc1F	6%	-4%	3%	1%	-23%	8
CCOC(=O)c1cc(S(=O)(=O)Nc2c(C)cc(C)cc2C)[nH]n1	-27%	/	/	-12%	/	/
SMILES	TDP1 cell noCPT	RORgamma inh	VP16 counter	DT40 TDP1 CPT	ELG1 repair inh	IL1B secr inh
Oc1ccc(/C=N/N=C/c2ccc(O)cc2)cc1	-2%	22%	0%	-12%	6%	-21
COc1ccc(S(=O)(=O)Nc2ccc3c(c2)C(=O)N([C@H](C)CO)C[C@H](C)[C@@H](CN(C)S(C)(=O)=O)O3)cc1	-3%	/	/	24%	?	20
O=c1cc(-c2ccccc2)ss1	-28%	/	/	1%	/	-15
CC(=O)c1cccc(Nc2nc(-c3ccccc3)nc3ccccc23)c1	?	40%	3%	?	23µM*	-22
OCc1ccccc1OCCOc1ccc(Cl)c2cccnc12	?	?	12%	?	?	16
CCN1C(=O)CC(c2ccccc2)N(C2CCCC2)c2nc(Nc3ccc(C(=O)NC4CCN(C)CC4)cc3OC)ncc21 (stereo unspecified)	?	/	/	?	?	-77*
COc1ccc(S(=O)(=O)Nc2cccc(-c3ccc(N4CCCC4)nn3)c2)cc1OC	-26%	/	/	-28%	/	/
CCOC(=O)C1(Cc2cccc(OC)c2)CCN(Cc2cccn2-c2ccccn2)CC1	?	-28%	-4%	-25%	?	-12
COc1ccc(S(=O)(=O)N(Cc2ccc(OC)c(OC)c2)Cc2ccco2)cc1	18µM*	?	?	23µM*	-26%	-14
O=C(Cc1c(Cl)cccc1Cl)Nc1ccc(S(=O)(=O)Nc2ncccn2)cc1	-21%	15%	-1%	19%	11%	8
CCCCN(CCCC)CC(O)Cn1cc(/C=C/C(=O)c2ccccc2)c2ccccc21 (stereo unspecified)	10µM*	/	/	10µM*	/	/
Oc1cccc(Nc2nc(-c3ccccc3)nc3ccccc23)c1	?	-36%	-15%	?	?	-91*
CC(c1ccccc1)n1cc2c(c1-c1ccccc1Br)c(=O)n(C)c(=O)n2C (stereo unspecified)	18µM*	/	/	16µM*	/	/
O=C(C[n+]1csc2ccccc21)c1ccc(I)cc1	11µM*	/	/	?	/	/
CCCCNS(=O)(=O)c1ccc2nc(-c3cccnc3)cc(C(=O)NCCC)c2c1	-21%	/	/	?	/	/
CCOC(=O)C1(Cc2cccc(F)c2)CCN(Cc2c(C)nn(CC)c2C)CC1	?	?	-24%	23µM*	1%	0
Cc1ccc(S(=O)(=O)Nc2ccc(O)c3cccnc23)cc1	6.5µM*	10µM*	?	2.9µM*	18µM*	74

High-throughput results: PubChem BioAssay, National Center for Advancing Translational Sciences (NCATS)
